For part of these data: Measured potencies and affinities stand elsewhere.
What was measured:
Design in all cases: scale not given: direction of the effect not stated beside the values
[1] = molecular target: Protein translocase subunit SecA (Escherichia coli (strain K12)) (UniProt P10408); test: Assay to Identify E. coli SecA ATPase Inhibitors; format: functional; conditions: 30 µM
[2] = molecular target: T1, Ubiquitin-activating enzyme e1, putative (Leishmania donovani (strain BPK282A1)) (UniProt E9BSI1); test: Leishmania donovani Ubiquitin Activating Enzyme (LdE1); format: functional; conditions: 30 µM
T1 sequence (whole entry): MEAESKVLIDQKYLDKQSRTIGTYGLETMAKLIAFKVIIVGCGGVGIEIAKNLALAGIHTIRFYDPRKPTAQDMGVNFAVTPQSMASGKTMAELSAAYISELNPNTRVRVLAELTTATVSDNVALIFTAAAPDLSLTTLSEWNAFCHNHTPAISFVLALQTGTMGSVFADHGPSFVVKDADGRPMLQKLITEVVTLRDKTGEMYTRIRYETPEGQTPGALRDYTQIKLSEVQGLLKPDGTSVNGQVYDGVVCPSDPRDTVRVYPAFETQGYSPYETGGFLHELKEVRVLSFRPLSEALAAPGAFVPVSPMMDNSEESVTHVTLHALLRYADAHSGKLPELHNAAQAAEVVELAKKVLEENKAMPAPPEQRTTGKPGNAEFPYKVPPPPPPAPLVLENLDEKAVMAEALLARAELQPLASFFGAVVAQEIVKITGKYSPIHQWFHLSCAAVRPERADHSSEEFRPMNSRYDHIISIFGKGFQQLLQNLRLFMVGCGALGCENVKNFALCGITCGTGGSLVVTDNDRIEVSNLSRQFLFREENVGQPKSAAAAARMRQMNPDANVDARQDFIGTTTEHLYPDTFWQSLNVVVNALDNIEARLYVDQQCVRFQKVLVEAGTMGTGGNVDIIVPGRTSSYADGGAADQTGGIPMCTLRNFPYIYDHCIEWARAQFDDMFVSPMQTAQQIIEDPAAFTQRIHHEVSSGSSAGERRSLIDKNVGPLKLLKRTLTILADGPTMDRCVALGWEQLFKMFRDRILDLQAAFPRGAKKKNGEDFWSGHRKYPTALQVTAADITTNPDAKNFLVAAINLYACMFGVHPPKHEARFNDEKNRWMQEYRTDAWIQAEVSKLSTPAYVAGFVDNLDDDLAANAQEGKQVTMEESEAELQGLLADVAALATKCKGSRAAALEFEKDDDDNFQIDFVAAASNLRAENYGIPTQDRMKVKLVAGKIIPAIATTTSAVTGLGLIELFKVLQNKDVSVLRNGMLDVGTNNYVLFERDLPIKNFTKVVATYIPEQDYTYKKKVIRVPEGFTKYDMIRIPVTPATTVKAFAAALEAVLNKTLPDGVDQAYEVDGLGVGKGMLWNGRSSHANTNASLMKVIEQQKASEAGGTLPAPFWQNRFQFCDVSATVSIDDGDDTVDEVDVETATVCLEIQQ

[3] = molecular target: AMP-activated protein kinase, AMPK (Homo sapiens) (UniProt P54646+O43741+P54619+Q9UGJ0+Q9Y478+Q13131+Q9UGI9); test: AMP-dependent Kinase enzyme assay. An in vitro enzyme assay that detects ADP turnover that is directly proportional to AMPK activity. This uses naive AMPK that is activated during the assay with MK-8722; format: functional; conditions: 30 µM
[4] = molecular target: Sialic acid-binding Ig-like lectin 9 (Homo sapiens) (UniProt Q9Y336); test: Hs-Siglec9 ALPHAscreen SOP 20170721; conditions: 10 µM
Sialic acid-binding Ig-like lectin 9 (Homo sapiens), sequence (Q9Y336 whole entry): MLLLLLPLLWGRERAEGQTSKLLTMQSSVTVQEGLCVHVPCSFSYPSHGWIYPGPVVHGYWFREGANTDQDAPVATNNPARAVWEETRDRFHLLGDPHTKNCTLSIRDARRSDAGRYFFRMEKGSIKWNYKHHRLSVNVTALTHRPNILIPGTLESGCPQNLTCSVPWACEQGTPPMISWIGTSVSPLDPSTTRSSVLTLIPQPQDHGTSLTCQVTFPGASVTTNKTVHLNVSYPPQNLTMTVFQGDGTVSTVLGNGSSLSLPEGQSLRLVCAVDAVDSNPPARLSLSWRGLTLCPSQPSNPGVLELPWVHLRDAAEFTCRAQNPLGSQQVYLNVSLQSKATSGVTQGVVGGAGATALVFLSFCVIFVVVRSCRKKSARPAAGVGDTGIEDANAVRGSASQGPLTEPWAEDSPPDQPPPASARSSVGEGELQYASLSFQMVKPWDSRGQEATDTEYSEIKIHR

Trypanosoma cruzi = test: Trypanosoma cruzi phosphomannomutase and mannose-1-phosphate guanylyltransferase assay; format: functional; conditions: 10 µM
[5] = molecular target: T2, Arginase-2, mitochondrial (Homo sapiens) (UniProt P78540); test: in vitro enzyme assay to detect the production of urea directly proportional to the activity of Arginase II; format: functional; conditions: 33.3 µM; also: in the data most compounds retested in dose-response had high values
T2 sequence (whole entry): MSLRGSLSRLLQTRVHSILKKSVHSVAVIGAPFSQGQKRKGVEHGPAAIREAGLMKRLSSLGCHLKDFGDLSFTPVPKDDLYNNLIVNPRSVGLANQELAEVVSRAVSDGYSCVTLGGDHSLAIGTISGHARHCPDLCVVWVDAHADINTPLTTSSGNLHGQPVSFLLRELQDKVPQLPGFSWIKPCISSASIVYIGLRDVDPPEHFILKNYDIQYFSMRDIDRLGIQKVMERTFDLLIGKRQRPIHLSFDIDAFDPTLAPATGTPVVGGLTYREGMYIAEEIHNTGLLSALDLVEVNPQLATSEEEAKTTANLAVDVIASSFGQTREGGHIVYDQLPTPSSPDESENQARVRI

[6] = molecular target: T3, Proteasome subunit beta (Trypanosoma cruzi) (UniProt O96673); test: Trypanosoma cruzi proteasome chymotrypsin-like activity (TcProtChymo) assay.; also: in the data most compounds retested in dose-response had high values; format: functional; conditions: 9.37 µM
T3 sequence (whole entry): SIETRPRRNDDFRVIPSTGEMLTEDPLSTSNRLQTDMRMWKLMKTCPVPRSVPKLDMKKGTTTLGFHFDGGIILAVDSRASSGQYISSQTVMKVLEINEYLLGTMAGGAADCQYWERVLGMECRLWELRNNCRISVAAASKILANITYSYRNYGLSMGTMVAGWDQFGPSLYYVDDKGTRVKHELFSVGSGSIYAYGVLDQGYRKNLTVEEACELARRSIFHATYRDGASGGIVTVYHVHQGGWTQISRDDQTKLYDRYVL

Homo sapiens = species on record: Homo sapiens; test: To identify inhibition of the IFN signalling (Jak-Stat) pathway via expression of an eGFP reporter gene under the control of an IFN-stimulated response element (ISRE) containing MxA promoter.; format: functional; conditions: 30 µM
[7] = molecular target: T4, Tyrosyl-tRNA synthetase, putative (Trypanosoma cruzi (strain CL Brener)) (UniProt Q4DSP6); test: Trypanosoma cruzi tyrosyl tRNA synthetase (TcYRS) _High Tyrosine SOP; format: functional; conditions: 30 µM; also: in the data most compounds retested in dose-response had high values
T4 sequence (whole entry): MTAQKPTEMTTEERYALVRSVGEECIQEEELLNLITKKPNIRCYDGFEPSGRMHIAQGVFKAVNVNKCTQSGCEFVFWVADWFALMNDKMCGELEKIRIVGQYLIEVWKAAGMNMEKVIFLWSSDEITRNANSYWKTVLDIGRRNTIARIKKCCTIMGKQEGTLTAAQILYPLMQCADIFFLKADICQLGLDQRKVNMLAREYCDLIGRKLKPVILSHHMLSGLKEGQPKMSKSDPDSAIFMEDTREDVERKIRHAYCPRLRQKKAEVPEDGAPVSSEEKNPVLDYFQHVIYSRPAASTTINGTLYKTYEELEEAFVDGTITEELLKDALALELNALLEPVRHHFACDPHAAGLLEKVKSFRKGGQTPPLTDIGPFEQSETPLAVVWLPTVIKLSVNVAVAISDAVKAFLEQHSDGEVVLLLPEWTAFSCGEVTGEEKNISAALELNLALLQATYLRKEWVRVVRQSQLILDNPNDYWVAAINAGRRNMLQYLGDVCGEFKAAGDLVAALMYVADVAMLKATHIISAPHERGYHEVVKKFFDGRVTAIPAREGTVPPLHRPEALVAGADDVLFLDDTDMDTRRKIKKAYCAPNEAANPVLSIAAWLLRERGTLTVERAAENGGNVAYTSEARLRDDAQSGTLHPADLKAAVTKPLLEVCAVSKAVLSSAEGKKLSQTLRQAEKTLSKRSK

[8] = molecular target: T4, Tyrosyl-tRNA synthetase, putative (Trypanosoma cruzi (strain CL Brener)); test: Trypanosoma cruzi tyrosyl tRNA synthetase (TcYRS) SOP; format: functional; conditions: 30 µM
[9] = molecular target: Chromo domain-containing protein 1 (Saccharomyces cerevisiae (strain ATCC 204508 / S288c) (Baker's yeast)) (UniProt P32657); test: ScCHD-1 Enzyme Inhibition Assay; format: functional; conditions: 30 µM; also: in the data most compounds retested in dose-response had high values
Chromo domain-containing protein 1 (Saccharomyces cerevisiae (strain ATCC 204508 / S288c) (Baker's yeast)), sequence (P32657 whole entry, the tested form may be a part): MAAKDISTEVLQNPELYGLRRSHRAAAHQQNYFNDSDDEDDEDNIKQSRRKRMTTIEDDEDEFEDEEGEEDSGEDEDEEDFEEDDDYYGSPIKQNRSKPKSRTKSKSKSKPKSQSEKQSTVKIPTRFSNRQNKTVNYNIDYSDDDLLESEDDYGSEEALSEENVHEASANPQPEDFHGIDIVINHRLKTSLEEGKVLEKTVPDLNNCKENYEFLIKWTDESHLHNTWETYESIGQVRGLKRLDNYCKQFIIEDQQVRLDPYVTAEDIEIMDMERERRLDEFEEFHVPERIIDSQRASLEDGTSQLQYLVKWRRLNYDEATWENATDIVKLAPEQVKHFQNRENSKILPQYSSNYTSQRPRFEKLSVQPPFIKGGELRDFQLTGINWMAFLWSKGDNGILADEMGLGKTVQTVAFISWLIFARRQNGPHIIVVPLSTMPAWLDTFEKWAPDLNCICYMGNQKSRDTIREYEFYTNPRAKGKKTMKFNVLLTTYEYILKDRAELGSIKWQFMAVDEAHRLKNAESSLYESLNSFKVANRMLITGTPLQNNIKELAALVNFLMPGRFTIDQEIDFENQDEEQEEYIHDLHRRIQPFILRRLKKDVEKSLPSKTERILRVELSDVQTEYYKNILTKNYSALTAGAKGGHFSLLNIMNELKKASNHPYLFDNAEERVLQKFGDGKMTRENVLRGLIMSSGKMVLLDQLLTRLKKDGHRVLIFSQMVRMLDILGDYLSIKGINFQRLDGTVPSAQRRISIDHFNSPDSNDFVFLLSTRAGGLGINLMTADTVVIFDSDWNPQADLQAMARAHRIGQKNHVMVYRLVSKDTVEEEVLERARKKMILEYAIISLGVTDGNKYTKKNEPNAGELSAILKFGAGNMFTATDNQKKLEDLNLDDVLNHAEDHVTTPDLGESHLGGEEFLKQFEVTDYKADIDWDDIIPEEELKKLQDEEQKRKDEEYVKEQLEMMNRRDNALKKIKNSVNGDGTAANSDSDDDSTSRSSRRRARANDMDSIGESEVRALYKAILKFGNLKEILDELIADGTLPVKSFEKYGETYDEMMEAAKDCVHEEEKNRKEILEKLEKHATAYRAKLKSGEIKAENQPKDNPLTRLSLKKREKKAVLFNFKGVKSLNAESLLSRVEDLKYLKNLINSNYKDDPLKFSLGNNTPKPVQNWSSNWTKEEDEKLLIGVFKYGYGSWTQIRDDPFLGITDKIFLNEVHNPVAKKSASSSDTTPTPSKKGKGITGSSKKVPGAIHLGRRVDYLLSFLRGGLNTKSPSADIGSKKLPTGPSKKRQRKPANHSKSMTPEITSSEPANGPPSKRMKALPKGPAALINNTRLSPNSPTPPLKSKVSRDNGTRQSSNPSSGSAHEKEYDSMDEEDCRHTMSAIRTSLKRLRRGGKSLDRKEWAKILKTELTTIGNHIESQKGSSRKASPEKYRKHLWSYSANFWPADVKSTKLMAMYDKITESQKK

Protein translocase subunit SecA (Escherichia coli (strain K12)), sequence (P10408 whole entry): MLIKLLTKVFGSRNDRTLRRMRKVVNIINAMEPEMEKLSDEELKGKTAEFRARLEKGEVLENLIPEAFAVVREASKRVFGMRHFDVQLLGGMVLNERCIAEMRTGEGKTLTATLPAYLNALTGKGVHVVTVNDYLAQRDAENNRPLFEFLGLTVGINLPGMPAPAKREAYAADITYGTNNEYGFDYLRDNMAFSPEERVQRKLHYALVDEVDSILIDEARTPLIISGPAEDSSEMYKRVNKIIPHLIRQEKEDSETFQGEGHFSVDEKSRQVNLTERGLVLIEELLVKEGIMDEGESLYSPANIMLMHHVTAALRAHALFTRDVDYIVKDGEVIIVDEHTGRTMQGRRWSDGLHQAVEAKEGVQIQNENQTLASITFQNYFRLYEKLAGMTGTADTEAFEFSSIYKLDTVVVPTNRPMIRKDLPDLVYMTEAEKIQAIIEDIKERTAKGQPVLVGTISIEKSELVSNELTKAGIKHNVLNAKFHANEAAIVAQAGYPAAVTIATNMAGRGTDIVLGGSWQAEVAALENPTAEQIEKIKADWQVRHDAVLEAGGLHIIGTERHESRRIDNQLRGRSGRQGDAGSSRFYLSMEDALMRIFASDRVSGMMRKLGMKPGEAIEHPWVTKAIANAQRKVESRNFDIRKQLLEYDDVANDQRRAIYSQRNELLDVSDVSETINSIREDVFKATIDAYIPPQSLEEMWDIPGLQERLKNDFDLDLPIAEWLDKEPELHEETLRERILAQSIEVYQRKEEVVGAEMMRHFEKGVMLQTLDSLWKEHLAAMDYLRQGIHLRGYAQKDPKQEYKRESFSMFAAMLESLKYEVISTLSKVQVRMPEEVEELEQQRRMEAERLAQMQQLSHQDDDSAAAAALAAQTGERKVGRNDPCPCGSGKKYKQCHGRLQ

Row | Structure (SMILES) | Percent Effect [1] | Percent Effect [2] | Percent Effect [3] | Percent Effect [4] | Percent Effect (Trypanosoma cruzi) | Percent Effect [5] | Percent Effect [6] | Percent Effect (Homo sapiens) | Percent Effect [7] | Percent Effect [8] | Percent Effect [9]
1 | CCc1cnc(CN(C)C2CCN(CCS(C)(=O)=O)C2)o1 (stereo unspecified) | -1.6% | -1.39% | -3.86% | -4.8% | -5.54% | 2.21% | 3.51% | -7.25% | 0% | 2.56% | 0.436%
2 | COc1cnc(N2CCC(Oc3ccccc3OC)(C(=O)O)CC2)nc1 | -5.13% | 11% | 0.422% | 4.04% | 0.595% | -2% | 8.99% | -4.79% | 5.21% | 8.64% | -4.67%
3 | CCOc1ncccc1CNC(=O)N1CCCC1c1cc(C)no1 (stereo unspecified) | -3.76% | 8% | -5.83% | 0.983% | -1.66% | 0.521% | 12% | 14.2% | 8.2% | 16.1% | -6.86%
4 | Cc1cc(C)c(CNC(=O)NCC(O)c2cccc(F)c2)c(=O)[nH]1 (stereo unspecified) | -7% | 7.89% | 0.0351% | 13.9% | -0.0934% | -3.96% | 7.36% | 7.32% | 9.36% | 13.6% | -1.76%
5 | CC(C)c1n[nH]c(C2CN(C(=O)c3cccc4cn[nH]c34)CCO2)n1 (stereo unspecified) | -1.73% | 7.89% | 4.13% | 11.6% | 2.33% | 1.8% | 4.32% | 4.21% | 2.46% | 6.17% | -0.736%
6 | O=C(c1cccc2c1OCO2)N1CCCC1Cn1cccn1 (stereo unspecified) | -4.17% | -2.6% | 1.97% | 4.11% | -1.47% | -1.9% | 6.55% | 14.8% | 3.81% | 9.41% | -8.43%
7 | Cn1c(CC2CCS(=O)(=O)C2)nnc1SCCOc1cccc(Cl)c1 (stereo unspecified) | -2.94% | 10.8% | -5.55% | 20.9% | 4.99% | 3.23% | 14.8% | -7.24% | 4.3% | 16.1% | -10.4%
8 | Cc1noc(C)c1CNc1cc(N2CCCC2CO)ncn1 (stereo unspecified) | -2.84% | 6.33% | -25.2% | 4.54% | 1.54% | 1.5% | 1.03% | -8.87% | 0% | 12.7% | -23.1%
9 | Cc1c(C(=O)N2CCCC2c2cnn(C)c2)nnn1-c1ccccc1 (stereo unspecified) | -5.12% | 13.5% | -11.2% | 15.4% | 4.55% | -3.14% | 9.87% | 8.27% | 0.99% | 13.4% | -7.97%
10 | Cc1ccc(N2CCCN(C(=O)CC3CCCO3)CC2)nn1 (stereo unspecified) | -2.51% | 21.6% | -11.8% | 5.27% | 3.87% | -8.82% | 14.8% | 7.13% | -1.48% | 18.5% | -9.23%
11 | CNS(=O)(=O)c1ccc(CNC(=O)NCC2CCCO2)cc1 (stereo unspecified) | -5% | 13% | 16.9% | -9.06% | 1.67% | -2.74% | 12.8% | 14.9% | 0.952% | 18.8% | -17.3%
12 | CC(=O)N1CCOCC2(CN(Cc3ccc(C)o3)CCO2)C1 (stereo unspecified) | -8.61% | 2.67% | 0.553% | -4.1% | 0.591% | 0.699% | 1.67% | 17.8% | 3.19% | 1.28% | -4.82%
13 | COCc1cc(NCCc2ccc(F)cc2)n2nccc2n1 | -5.32% | 0% | 14.1% | -6.47% | -0.196% | -2.27% | -0.887% | -6.7% | 1.07% | 5% | -5.83%
14 | CC(O)CN1CCN(Cc2cccc(C(=O)N(C)C)c2)CC1 (stereo unspecified) | -4.84% | -141% | -53.4% | 5.64% | 1.02% | -3.51% | -4.31% | 5.72% | 5.94% | 3.66% | 9.61%
15 | O=C1[C@H]2CC[C@H](CN(C3CSCCSC3)C2)N1Cc1cscn1 | -0.514% | 2.74% | 6.23% | 4.75% | -8.53% | -1.2% | 18.4% | 8.4% | 8.33% | 16.1% | 1.67%
16 | O=S1(=O)C[C@@H]2[C@H](C1)N(Cc1cc(Cl)cc(Cl)c1)CCN2CC1CC1 | -4.25% | 8% | -0.723% | -1.32% | -2.24% | 1.56% | 12% | 22.5% | 2.73% | 11.1% | -6.73%
17 | Cn1cc(C2CC(=O)NC23CCN(c2ncc(F)cn2)CC3)cn1 (stereo unspecified) | 0.954% | 16% | 3.9% | 5.28% | -4.25% | -16.3% | 3.08% | 16.6% | 1.04% | 17.5% | -4.13%
18 | CSc1sc(NC(=O)Cc2c(C)nc(C)[nH]c2=O)nc1C | -6.26% | 7.89% | -7.94% | 7.61% | 5.83% | -2.68% | 6.18% | 7.45% | 7.35% | 12.2% | -12.2%
19 | Cc1cnn(CC2CCCCN2CC(=O)NCc2ccccn2)c1 (stereo unspecified) | -2.64% | -2.63% | 6.62% | 0.337% | 7.11% | -1.18% | 17.4% | -2.67% | 5.32% | 5.2% | -0.694%
20 | CN(Cc1ccc(N2CCCCC2)cc1)Cc1noc(C(C)(C)C)n1 | -2.34% | -13% | -0.29% | 2.11% | 0.492% | 0% | 13.8% | 9.08% | -2.15% | -6.17% | -1.32%
21 | O=C(Cc1ccc2c(c1)CCC2)NCCNc1ncccn1 | -2.76% | 21.1% | 0.848% | 1.21% | 2.89% | 3.96% | 18.4% | -17.3% | 6.4% | 30.9% | -10.6%
